# From PubChem BioAssay (NCI)
# About 83,000 compounds went through this panel and 20% of them were active in at least one assay; those are over-represented in the sample as a whole.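 Step 1: grow cells in 96-well plates. Step 2: add test compound at a single concentration. Step 3: incubate 48 h. Step 4: record percent growth.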 Unmarked numbers belong to inactive results. Active and inactive are the calls of the source. Rule for the calls: active = growth percent below 10; inactive = the rest.
# How the values were obtained:
# Experiment in all cases: NCI-60 one-dose screen, 48 h (100 = growth as untreated, 0 = no growth, -100 = all killed)
# Settings in all cases: 10 µM
# T-47D breast = tested on: T-47D breast
# BT-549 breast = tested on: BT-549 breast
# MDA-MB-435 melanoma = tested on: MDA-MB-435 melanoma
# SW-620 colon = tested on: SW-620 colon
# MCF7 breast = tested on: MCF7 breast
# HCT-116 colon = tested on: HCT-116 colon
# HCC-2998 colon = tested on: HCC-2998 colon
# KM12 colon = tested on: KM12 colon
Compound,growth (T-47D breast),growth (BT-549 breast),growth (MDA-MB-435 melanoma),growth (SW-620 colon),growth (MCF7 breast),growth (HCT-116 colon),growth (HCC-2998 colon),growth (KM12 colon)
CN1C(C(=O)Nc2ccccn2)=C(O)c2sc(Cl)cc2S1(=O)=O,92.6%,108%,97.6%,95.8%,96.6%,100%,95.1%,104%
CCOC(=O)CN(c1sc(C)c(C)c1C(=O)OCC)S(=O)(=O)c1ccc(C)cc1,88.5%,102%,102%,100%,100%,95.5%,100%,96%
COc1cc2cc(Oc3ccc(NC(=O)Nc4cccc(C(F)(F)F)c4)cc3)c(C)nc2cc1OC,27.8%,-8.13% (active),7.23% (active),17.5%,6.81% (active),6.71% (active),25.4%,-10.2% (active)
O=C(Nc1ccccc1)Nc1ncnc2c1ncn2-c1ccccc1,51.3%,89.4%,84.8%,94%,78.9%,29.2%,92.6%,87.4%
S=C(NCc1ccccc1)NCc1ccccc1,94.6%,95.4%,101%,100%,96.3%,97.3%,111%,102%
O=S(=O)(NCCCNc1nccc(-c2cn(-c3ccccc3)nc2-c2ccc(Cl)c(O)c2)n1)c1ccccc1,42.9%,75.9%,68.7%,102%,33%,53.1%,91.6%,56.7%
COc1cc(/C=C2\CCCC3C2=Nc2ccccc2NC3c2cc(OC)c(OC)c(OC)c2)cc(OC)c1OC (configuration not stated),23.9%,-16.4% (active),3.26% (active),5.74% (active),36.9%,-58.4% (active),-60.2% (active),-65.3% (active)
O=C(CCl)Nc1ccc(Cc2ccc(NC(=O)CCl)cc2)cc1,14.7%,-23.5% (active),0.989% (active),-21.8% (active),1.46% (active),-56.8% (active),-14.9% (active),0.445% (active)
N=C1S/C(=C/c2ccc(-c3ccc4c(c3)C(=O)NC4=O)o2)C(=O)N1c1ccc(Br)cc1,19.9%,60.3%,39.1%,48.5%,3.39% (active),31.8%,89%,46.4%
COC(=O)C1OC1c1cc([N+](=O)[O-])ccc1OC (configuration not stated),70%,107%,107%,107%,89.3%,102%,96.1%,99.3%
O=C(CN1CCN(C(=O)c2ccccc2)CC1)Nc1ccccc1SCc1ccccc1,37.7%,68.1%,94.3%,98.5%,86.4%,85.5%,93.6%,84.2%
CCCN1CN2C(=O)N3CN(CCC)CN4C(=S)N(C1)C2C34 (configuration not stated),90%,89.5%,106%,108%,87.7%,82.9%,106%,101%
COc1cccc(-c2nc3sccn3c2-c2cccc(S(C)(=O)=O)c2)c1,98.7%,103%,110%,104%,79.6%,104%,94%,109%
Cc1ccc(/C=C/C(=O)C(=O)/C=C/c2ccc(C)cc2)cc1,92.4%,95.3%,76.9%,100%,23.8%,-36.8% (active),110%,93.8%
COc1cc(C2C(C#N)=C(N)Oc3cc(O)ccc32)cc(OC)c1OC (configuration not stated),16%,58.5%,-44.9% (active),21.4%,19.9%,17.8%,27.6%,15.8%
COc1cc2c(Nc3ccc(-c4ccc(N)cc4)cc3)ncnc2c(OC)c1OC,83%,85.5%,7.13% (active),14.4%,36.1%,58.3%,4.99% (active),3.42% (active)
COc1ccc(C2CC(c3cccs3)=NN2c2ccc(S(N)(=O)=O)cc2)cc1 (configuration not stated),85.1%,99.7%,82%,100%,75%,70.7%,92.5%,91.5%
COc1ccc2cc(-c3nc4ccccc4s3)c(Cl)nc2c1OC,91.2%,114%,110%,93.8%,92.9%,108%,105%,101%
CCCCC1(O)CCCCC1,91.5%,95.5%,106%,102%,101%,102%,103%,96.8%
Cc1ccc(C2=NN(c3ccc(S(C)(=O)=O)cc3)C(=O)CC2)cc1,32.7%,11.3%,-61.2% (active),8.58% (active),16.2%,17.7%,47.2%,35%
COc1ccc(-c2nn(-c3cccc(Cl)c3)cc2-c2c(C#N)c(=O)n3[nH]c(-c4ccccc4)nc3c2C#N)cc1,73.9%,84.4%,91.1%,108%,63.4%,87.3%,108%,94%
CCN1CCN(CCC(=O)Nc2cccc(-n3cc(-c4ccncc4)c(-c4ccc(Cl)c(OC)c4)n3)c2)CC1,38.8%,39.2%,-47% (active),10.3%,15.5%,5.22% (active),43.8%,15.7%
CCc1cc(Cl)c(OC)c(C(=O)NCC2CCCN2CC)c1O (configuration not stated),80.9%,89.2%,92.7%,91.7%,95.8%,88.5%,96.4%,101%
COCCn1cc(-c2nc(-c3cccnc3)cs2)c2cc(F)ccc21,87.7%,93%,79.9%,99.4%,102%,102%,102%,69.4%
CC(=O)O[C@@]12CO[C@@H]1C[C@H](O)[C@@]1(C)C(=O)[C@H](O)C3=C(C)[C@@H](OC(=O)[C@H](O)[C@@H](NC(=O)OC(C)(C)C)c4ccccc4)C[C@@](O)([C@@H](OC(=O)c4ccccc4)C12)C3(C)C (some centres not stated),65.2%,42.8%,-11.7% (active),48.1%,16.1%,34.6%,-18.8% (active),29.6%
CNS(=O)(=O)Oc1ccc(-c2ccc3occc3c2)cc1,89.1%,91.5%,100%,102%,111%,95.5%,96.5%,99%
CCOc1ccccc1/C=N\N=C\c1ccccc1O,78.5%,84.2%,107%,105%,84.2%,98.8%,102%,95.3%
O=C1/C=C/[C@@H](O)[C@@H]2C[C@@H](O)C[C@H]2/C=C/CCC[C@H](CCc2ccc(C(F)(F)F)cc2)O1,-32.2% (active),4.5% (active),7.3% (active),-1.3% (active),-17.5% (active),-45.8% (active),-11.5% (active),-6.74% (active)
O=C(NCCNC(=O)c1ccc(F)cc1)Nc1ccc(-n2cc(-c3ccncc3)c(-c3ccc(Cl)c(O)c3)n2)cc1,30.1%,-24.5% (active),-5.7% (active),15.1%,3.7% (active),-24.2% (active),-28.4% (active),0.713% (active)
